Measured values as given in article PMC4336329 (PLoS ONE, 2015).
The campaign covered roughly 310,000 compounds. About 2,200 (0.71%) showed an effect of 50% or more. The effect is printed as a negative number. This excerpt belongs to a sample that is enriched for strong results.

molecular target: human ether-à-go-go-related gene (hERG) potassium channel (human, UniProt Q12809); assay: primary screen, population patch clamp on CHO cells stably expressing hERG; higher = less effect of the substance
Sequence (Q12809 whole entry, looked up): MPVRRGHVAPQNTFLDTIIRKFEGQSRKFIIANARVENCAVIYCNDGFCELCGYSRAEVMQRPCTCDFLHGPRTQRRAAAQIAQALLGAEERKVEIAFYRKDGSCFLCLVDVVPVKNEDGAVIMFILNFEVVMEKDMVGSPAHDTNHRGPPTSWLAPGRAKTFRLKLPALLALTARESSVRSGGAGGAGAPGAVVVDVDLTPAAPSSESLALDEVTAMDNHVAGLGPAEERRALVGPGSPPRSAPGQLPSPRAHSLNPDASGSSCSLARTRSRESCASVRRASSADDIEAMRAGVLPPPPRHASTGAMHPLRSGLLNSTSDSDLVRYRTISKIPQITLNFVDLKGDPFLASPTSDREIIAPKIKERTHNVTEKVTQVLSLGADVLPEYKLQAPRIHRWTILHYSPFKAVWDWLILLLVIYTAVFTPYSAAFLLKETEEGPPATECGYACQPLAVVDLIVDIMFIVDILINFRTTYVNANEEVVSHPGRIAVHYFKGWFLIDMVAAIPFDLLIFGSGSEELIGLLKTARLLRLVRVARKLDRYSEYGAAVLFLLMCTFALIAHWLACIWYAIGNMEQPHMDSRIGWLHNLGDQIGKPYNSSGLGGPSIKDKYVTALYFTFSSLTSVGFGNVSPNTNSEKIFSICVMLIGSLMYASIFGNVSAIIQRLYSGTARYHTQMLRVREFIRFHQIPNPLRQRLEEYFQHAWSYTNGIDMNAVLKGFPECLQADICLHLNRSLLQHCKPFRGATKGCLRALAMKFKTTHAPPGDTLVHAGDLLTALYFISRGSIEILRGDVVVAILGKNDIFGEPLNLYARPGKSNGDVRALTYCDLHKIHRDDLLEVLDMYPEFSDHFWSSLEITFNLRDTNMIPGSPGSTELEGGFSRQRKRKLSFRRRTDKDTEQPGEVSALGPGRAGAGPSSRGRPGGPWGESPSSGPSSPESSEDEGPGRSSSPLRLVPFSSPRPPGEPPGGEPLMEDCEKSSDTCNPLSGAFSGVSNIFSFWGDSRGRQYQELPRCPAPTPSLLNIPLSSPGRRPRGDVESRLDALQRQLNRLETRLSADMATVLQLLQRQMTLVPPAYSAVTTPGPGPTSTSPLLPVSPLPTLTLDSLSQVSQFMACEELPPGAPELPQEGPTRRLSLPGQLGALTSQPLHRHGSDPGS

In order of falling “hERG current change (%, negative = inhibition) at 1uM” value:
1. CCOc1cccc(C2/C(=C(/O)c3ccc4c(c3)CC(C)O4)C(=O)C(=O)N2Cc2cccnc2)c1 (centres unmarked)  18.4%
2. COc1cc(C(=O)O)ccc1OCc1ccncc1  14.1%
3. COCCCn1c(=S)[nH]c2c(sc3ccccc32)c1=O  14.1%
4. CCOC(=O)c1ccc(NC(=O)c2nc[nH]c2C(=O)NCCCNC(=O)c2[nH]cnc2C(=O)Nc2ccc(C(=O)OCC)cc2)cc1  13.8%
5. O=C(O)C1=C(OCc2ccc(F)c(F)c2)C(=O)NCC1  13.4%
6. CNC(=O)Cn1ncc2c3ccccc3n(C)c2c1=O  13.1%
7. Cc1cc(C)c2c(N)c(C(=O)NNC(=O)c3ccccc3)sc2n1  12.8%
8. COc1cc2c(cc1OC)C1(Nc3c-2c(Cc2ccccc2)nn3-c2ccccc2)C(=O)Nc2ccccc21 (centres unmarked)  12.4%
9. Cc1ccc(C(C(=O)NC2CCCC2)N(Cc2ccccc2)C(=O)c2csnn2)o1 (centres unmarked)  12.4%
10. O=C(O)C1=C[C@H](C2CC2)C[C@H](OCCCCO)O1  12.3%
11. Cc1ccc(C(C)C)c(OCC(=O)N2CCN(c3ncccn3)CC2)c1  10%
12. CCOC(=O)C(=O)NC(C)CCc1ccccc1 (centres unmarked)  9.43%
13. CCN1CCN(C(=O)c2cc3c(=O)n(C)c4ccccc4c3n2C)CC1  8.54%
14. Cc1cccn2c(=O)c3cc(S(=O)(=O)c4ccccc4)c(=N)n(CC4CCCO4)c3nc12 (centres unmarked)  7.88%
15. CC(C)OCCCn1c(SC(C)C(=O)NCC2CCCO2)nc2cc(Cl)ccc2c1=O (centres unmarked)  7.81%
16. O=C(CSc1n[nH]c(=O)n1Cc1ccco1)Nc1ccccc1Cl  6.62%
17. Cc1nc(SCC(=O)NC2CCCC2)[nH]c(=O)c1C  6.4%
18. Cc1cccn2c(CN[C@@H]3CCCC[C@H]3c3ccccc3)c(C(=O)N3CCOCC3)nc12  4.31%
19. CCN(C(=O)c1cc2c(=O)n3cccc(C)c3nc2n1CCCOC)C1CCCCC1  4.12%
20. O=C(O)CC(NC(=O)C12CC3CC(CC(C3)C1)C2)c1cc([N+](=O)[O-])ccc1Cl (centres unmarked)  2.33%
21. O=C1OC(c2ccc(Cl)cc2)/C(=C(/O)c2ccccc2)C1=O (centres unmarked)  2.03%
22. N=c1c2c(-c3ccccc3)c(-c3ccccc3)n(Cc3ccccc3)c2ncn1CCO  0.416%
23. Cc1cccn2c(=O)nc(SCC(=O)NCc3ccc4c(c3)OCO4)nc12  -1.11%
24. Cc1cccn2c(CN3CCSCC3)c(C(=O)N3CCOCC3)nc12  -1.36%
25. N=c1c2c(-c3ccccc3)c(-c3ccccc3)n(Cc3ccco3)c2ncn1Cc1ccccc1  -4.13%
26. CCOC(=O)NCc1ccccc1  -5.01%
27. CC(C)N(Cc1nc(-c2ccc(Cl)cc2)no1)C(=O)CN(C)S(=O)(=O)c1ccc(Cl)cc1  -5.47%
28. Cc1cc(C)n(Cc2ccc(NC(=O)c3ccc(COc4ccccc4Br)cc3)cc2)n1  -8.42%
29. c1ccc(-c2c(-c3ccccc3)n(Cc3ccco3)c3ncnc(NCCCn4ccnc4)c23)cc1  -9.73%
30. COc1ccc(C2c3c(oc4ccc(Cl)cc4c3=O)C(=O)N2CCN2CCOCC2)cc1 (centres unmarked)  -24%
31. CCCCCCS(=O)[C@H]1CS(=O)(=O)C[C@@H]1S(=O)CCCCCC (some centres unmarked)  -25.8%
32. CC(C)Cn1cnc2c(c(-c3ccccc3)c(-c3ccccc3)n2Cc2ccco2)c1=N  -26.2%
33. N=c1c2c(-c3ccccc3)c(-c3ccccc3)n(Cc3ccco3)c2ncn1Cc1ccco1  -26.8%
34. N=c1c2c(-c3ccccc3)c(-c3ccccc3)n(Cc3ccccc3)c2ncn1CCCn1ccnc1  -32%
35. N=c1c2c(-c3ccccc3)c(-c3ccccc3)n(Cc3ccco3)c2ncn1CCCO  -34.5%
36. Cc1cccn2c(=O)c3cc(C(=O)NC4CCCCC4)c(=N)n(Cc4ccccc4)c3nc12  -40.2%
37. COCCCn1c(=N)c(C(=O)NCC2CCCO2)cc2c(=O)n3ccccc3nc21 (centres unmarked)  -44.3%
38. CCCCn1cnc2c(c(-c3ccccc3)c(-c3ccccc3)n2Cc2ccco2)c1=N  -45.6%
39. Cc1cccn2c(=O)c3cc(C(=O)NCC4CCCO4)c(=N)n(CCN4CCOCC4)c3nc12 (centres unmarked)  -50.1%
40. N=c1c2c(-c3ccccc3)c(-c3ccccc3)n(Cc3ccco3)c2ncn1CCO  -52.2%
41. Cc1cccn2c(CN3CCCC(c4ccccc4)C3)c(C(=O)N3CCOCC3)nc12 (centres unmarked)  -53.3%
42. N=c1c2c(-c3ccccc3)c(-c3ccccc3)n(Cc3ccco3)c2ncn1CCCn1ccnc1  -63.6%
43. CCCn1c(=N)c(C(=O)NCc2ccc3c(c2)OCO3)cc2c(=O)n3cccc(C)c3nc21  -67.3%
44. N=c1c2c(-c3ccccc3)c(-c3ccccc3)n(Cc3ccco3)c2ncn1CCN1CCOCC1  -72.3%
45. Cc1ccc2nc3c(cc(C(=O)NCC4CCCO4)c(=N)n3CCCOC(C)C)c(=O)n2c1 (centres unmarked)  -72.5%
46. COCCCn1c(=N)c(C(=O)NCC2CCCO2)cc2c(=O)n3cccc(C)c3nc21 (centres unmarked)  -74.8%
47. CCCn1c(=N)c(C(=O)NCC2CCCO2)cc2c(=O)n3cccc(C)c3nc21 (centres unmarked)  -78.3%
48. Cc1cccn2c(=O)c3cc(C(=O)NC4CCCC4)c(=N)n(CC4CCCO4)c3nc12 (centres unmarked)  -80.2%
49. Cc1cccn2c(=O)c3cc(C(=O)NCC4CCCO4)c(=N)n(CC4CCCO4)c3nc12 (centres unmarked)  -84.8%
50. N=c1c2c(-c3ccccc3)c(-c3ccccc3)n(Cc3ccco3)c2ncn1CCCN1CCOCC1  -91.3%
